# Laboratory results: PubChem BioAssay AID624267 (The Scripps Research Institute Molecular Screening Center, 2012)
# Screen size: about 360,000 compounds; about 1,400 (0.39%) were called active. The sample as a whole holds a higher share of actives than the screen did. Values without a mark were called inactive. Cut-off read from the data, not from the text of the source: active = inhibition above about 21%; inactive = the rest.
# Target: Receptor-interacting serine/threonine-protein kinase 2 (Homo sapiens) (UniProt O43353)
# Sequence (O43353 whole entry, looked up): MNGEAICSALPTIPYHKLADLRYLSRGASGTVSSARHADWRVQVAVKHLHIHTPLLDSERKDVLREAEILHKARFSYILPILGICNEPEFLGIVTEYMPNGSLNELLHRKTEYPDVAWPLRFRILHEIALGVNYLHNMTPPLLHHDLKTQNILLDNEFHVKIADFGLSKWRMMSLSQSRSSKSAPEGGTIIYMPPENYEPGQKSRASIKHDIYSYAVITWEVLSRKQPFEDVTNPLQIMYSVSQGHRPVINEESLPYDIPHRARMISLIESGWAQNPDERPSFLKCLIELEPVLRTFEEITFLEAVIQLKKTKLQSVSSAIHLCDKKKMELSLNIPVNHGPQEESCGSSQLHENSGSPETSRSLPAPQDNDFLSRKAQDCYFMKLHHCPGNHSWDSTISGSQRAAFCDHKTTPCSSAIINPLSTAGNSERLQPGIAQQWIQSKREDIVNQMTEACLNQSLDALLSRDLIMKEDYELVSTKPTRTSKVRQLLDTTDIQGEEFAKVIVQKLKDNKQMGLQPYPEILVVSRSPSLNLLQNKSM
# Experiment: inhibitors of RIPK2 association with NOD2 – fluorescence, CHO cells, BLA complementation, primary screen (AID 624267);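 note: 0% = vehicle only and 100% = reference blocker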
# Settings: CHO BLA complementation NOD2-RIPK2, CCF4 ratio; at 4.98 µM; hits give high values
row,Compound,inhibition
1,CCOC(=O)C1=C(C)Nc2sc(C(=O)c3ccc(Br)cc3)c(N)c2C1c1ccc(C(=O)OC)cc1 (stereo unspecified),27% (active)
2,O=C(O)COc1ccc(/C=N/O)cc1Br,11.6%
3,CC(C=Cc1ccccc1)=NNS(=O)(=O)c1ccc([N+](=O)[O-])cc1,3.79%
4,Fc1ccc(N2N=C(c3cccs3)CC2c2ccco2)c(F)c1 (stereo unspecified),-13.7%
5,O=C(CN1CCN(S(=O)(=O)c2ccc(F)cc2)CC1)NC1CC1,0.22%
6,COc1cccc(-c2cnc(C(O)c3ccccc3OC)[nH]2)c1 (stereo unspecified),-4.35%
7,CNC(=S)N/N=C/c1ccc(OCc2ccccc2)c(Br)c1,33.9% (active)
8,O=[N+]([O-])c1ccc(N/N=C/c2ccccc2)cc1,24.8% (active)
9,CCOc1ccc(S(=O)(=O)N2CCN(C(=O)c3oc4ccccc4c3C)CC2)cc1,-8.52%
10,CN(C)CCCO/N=C(\c1ccccc1)c1ccncc1,-6.88%
11,Cn1c(SCC(=O)NC2CCCCC2)nnc1-c1ccc(N)cc1,-8.42%
12,O=C(O)CCS(=O)(=O)c1ccc(-c2ccccc2)cc1,-5.35%
13,CCc1ccc(OC2(C)CCN(CCOc3ccc(C)cc3)C2)cc1 (stereo unspecified),0.79%
14,Cc1nnc(NC2=NCCCCC2)o1,-2.4%
15,O=C(CN1CCOCC1)Nc1c2c(nc3c1CCC3)CCC2,-11.5%
16,O=C(N[C@@H](Cc1ccccc1)C(=O)OCc1ccccc1)c1nc[nH]c1C(=O)N[C@@H](Cc1ccccc1)C(=O)OCc1ccccc1,-4.2%
17,O[C@@H]1C[C@H](c2ccccc2)N(Cc2cccs2)C[C@H]1n1cc(C2CC2)nn1,-9.47%
18,COc1ccc(CCNS(=O)(=O)c2ccc(F)cc2)cc1OC,-9.46%
19,CCCOC(=O)c1ccc(N2C(=O)c3ccccc3C2=O)cc1,1.19%
20,CC1CCN(C(=O)c2ccccc2NC(=O)Cc2ccccc2)CC1,-1.45%
21,COC(C)(C)[C@]12CC(O)(C(C)C)ON1[C@H]1CCCCC1N2O (stereo partly specified),-0.99%

row,Compound,inhibition
1,Cn1c(Cc2cccc3ccccc23)nnc1SCC(=O)N1CCN(c2cccc(Cl)c2)CC1,2.05%
2,C[C@@H](NC(=O)c1nc[nH]c1C(=O)N1CCN(C(=O)OC(C)(C)C)CC1)c1ccccc1,1.84%
3,c1csc(-c2nnc(COc3ncnc4sccc34)o2)c1,2.97%
4,CC(C)N1C(=O)c2ccccc2NC(=O)C1C(=O)NCc1cccs1 (stereo unspecified),-11.7%
5,NC(=O)NC(=O)C(OC(=O)CCNS(=O)(=O)c1ccccc1)c1ccccc1 (stereo unspecified),-7.31%
6,CCO[C@@H]1OC(C(N)=O)=C[C@H](c2ccc(Br)cc2)[C@H]1CCCO,-17.7%
7,CCCc1c(C(=O)Nc2ccc(F)cc2)cnn1-c1ccccc1,-3.44%
8,Cc1ccccc1CNC(=O)CCC(=O)N1Cc2ccccc2Oc2ncccc21,-3.11%
9,CCSc1nnc(SCC(=O)NNC(=O)c2ccccc2F)s1,-9.88%
10,COc1cccc(C(=O)NNC(=O)/C=C/c2ccccc2)c1,-14.4%
11,CCN(CCO)C(=S)Nc1cc(C(=O)OC)ccc1C(=O)OC,-1.65%
12,O[C@H]1C[C@H](c2ccc(Cl)cc2)N(Cc2cccs2)C[C@@H]1n1cc(C2CC2)nn1,21.6% (active)
13,O=[N+]([O-])c1ccc(COc2ccccc2CN2CCOCC2)cc1,-0.03%
14,CC(=O)c1cc(C#N)c(N2CC(C)OC(C)C2)nc1C (stereo unspecified),0.19%
15,CN(C)/C=C(/C(=O)c1ccccc1)S(=O)(=O)c1ccc(Cl)cc1,10.5%
16,O=C(Nc1ccc(CSc2ccccc2)cc1)c1ccc(CN2CCOCC2)cc1,-2.26%
17,CC(OC(=O)CNS(=O)(=O)/C=C/c1ccccc1)C(=O)Nc1ccc(S(=O)(=O)N2CCCC2)cc1 (stereo unspecified),-14.5%
18,O=S(=O)(c1ccc(OCC(O)CN2CCN(c3ccccc3Cl)CC2)cc1)N1CCOCC1 (stereo unspecified),-2.63%
19,C[C@H]1CN([C@@H](C)CO)C(=O)c2cc(Br)cnc2O[C@H]1CN(C)S(=O)(=O)c1cccs1,-2.32%
20,O=C(CN1C(=O)NC2(CCCCC2)C1=O)N1CCN(C(=O)c2cccs2)CC1,-8.73%
21,CC(C)=CCC/C(C)=C/C(=O)O,3.56%

row,Compound,inhibition
1,COc1ccc(C(C)=O)cc1CN1C(=O)NC2(CCCCC2C)C1=O (stereo unspecified),-6.26%
2,O=C(NN1C(=O)C2C3C=CC(O3)C2C1=O)c1ccccc1 (stereo unspecified),-0.12%
3,COc1cc(C(O)c2nc(-c3cccc(C(=O)O)c3)cs2)ccc1F (stereo unspecified),-2.31%
4,O=C(CCN1C(=O)COc2ccccc21)NCCCN1CCN(c2ccc(F)cc2)CC1,-5.53%
5,COCCCNC(=O)CN1CCN(Cc2ccccc2Cl)C1=O,5.43%
6,O=C1/C(=C/c2cccs2)CCC1C1CCCC1 (stereo unspecified),-6.88%
7,Cc1cccc(-n2ncc(Cl)c(Cl)c2=O)c1,32.6% (active)
8,CCOc1ccccc1C1CC(c2ccccc2)Nc2nc(N)nn21 (stereo unspecified),-8.78%
9,CCC1Sc2ccc(S(=O)(=O)CCC(=O)NCc3cccs3)cc2NC1=O (stereo unspecified),-15.1%
10,N#Cc1cccc(NC(=O)COC(=O)c2ccccc2C(=O)c2ccc(Cl)c([N+](=O)[O-])c2)c1,39.9% (active)
11,Cc1cc(C)c(C)c(S(=O)(=O)Nc2ccc(O)cc2)c1C,-7.06%
12,CN1CCN(CCCNC(=O)c2ccc(/C=C3\Oc4ccccc4N(Cc4ccc(Cl)cc4)C3=O)cc2)CC1,33.1% (active)
13,O=C1C(=O)N(CC2COc3ccccc3O2)c2ccccc21 (stereo unspecified),22.5% (active)
14,Cc1cc(NS(=O)(=O)c2ccc(NC(=S)NC(=O)c3ccc(F)cc3Cl)cc2)no1,-13%
15,O=C(NN=Cc1ccc(N2CCOCC2)cc1)c1cc2ccccc2cc1O,30.5% (active)
16,Cc1cccc(CS(=O)(=O)c2ncc(Cl)c(C(=O)Nc3ccc(F)cc3)n2)c1,95.7% (active)
17,O=C(Nc1ccccc1)c1nnsc1S(=O)(=O)c1ccc(Cl)cc1,56.9% (active)
18,Cc1ccc(S(=O)(=O)NC(=O)N2CCCN(Cc3ccc(F)cc3)CC2)cc1,8.13%
19,Cc1ccnc(NS(=O)(=O)c2ccc(NC(=O)c3oc4ccccc4c3C)cc2)n1,7.08%
